Measurements reported in ChEMBL document CHEMBL3988442, “University of Dundee, Small-Polar-MMV Screening Library” (2021).
In all, about 69,000 compounds went through this assay and about 950 (1.4%) showed an effect of 50% or more. The sample holds strong results, similar compounds and a random draw of the others, so the mix is not that of the screen.

system: Mycobacterium tuberculosis; assay: Cornell M. t heat shock assay; format: functional, organism-based; set-up: dose or concentration left out as unconfirmed; further: in the data most compounds retested in dose-response had high values

Row | Compound | Percent Effect [%]
1 | CC(=O)N1CC(=O)N(c2ccccc2)CC12CCN(Cc1ccoc1)C2.O=C(O)C(F)(F)F (configuration not stated) | -0.426
2 | Cc1ccc(C(=O)N2CC3(CCNCC3)c3cc(Cl)ccc32)cn1.O=C(O)C(F)(F)F.O=C(O)C(F)(F)F | 1.032
3 | CS(=O)(=O)N1C[C@@H]2CC[C@H](C1)N(Cc1ccsc1)C2 | 18.67
4 | Cc1cc(NCCCNc2cccnc2)n2nc(C)c(C)c2n1 | 90.05
5 | CN(C)CCN1CCO[C@H]2CN(C(=O)c3ccsc3)C[C@H]21.O=C(O)C(F)(F)F.O=C(O)C(F)(F)F | 25.92
6 | Cc1cc(=O)[nH]c(-n2nc(C)c(CCC(=O)Nc3nc(C)cs3)c2C)n1 | 95.61
7 | Cc1noc(C(C)Nc2ccc(N3CCOCC3)cc2C)n1 (configuration not stated) | 41.84
8 | Fc1cccc(N2C[C@H]3CCN(c4cccnc4)C[C@H]3C2)c1.O=C(O)C(F)(F)F | 98.87
9 | Cc1nn(CC(=O)Nc2cccc(F)c2)c(N)c1C#N | 4.908
10 | Cl.O=C1N(Cc2cccc(Cl)c2)CCC12CCCNC2 (configuration not stated) | -6.247
11 | CCCN1CCCC2(CCN(Cc3cncn3C3CCCC3)C2)C1=O (configuration not stated) | -6.674
12 | Cc1noc(NC(=O)c2ccc(C#N)cc2)n1 | 69.42
13 | O=C(NCCc1ccccn1)[C@@]12CCO[C@@H]1CCN(c1ncccn1)C2 | -5.799
14 | Cc1cnn(CC2CCCCN2CC(=O)Nc2nncs2)c1 (configuration not stated) | 18.17
15 | CCOc1ccc(CNCC(O)c2ccccc2)cc1Cl.Cl (configuration not stated) | 35.2
16 | Cc1cc(=O)n(CC(=O)NCCC(C)C)c(-c2cccc(Cl)c2)n1 | 9.879
17 | O=C(Nc1c(N2CCCC2)cccc1N1CCCC1)c1ccccn1 | 104.6
18 | Cc1nnc(N2CCCC3(CN(Cc4ccc(F)cc4)CCO3)C2)o1.O=C(O)C(F)(F)F (configuration not stated) | -29.82
19 | Cn1ccnc1CNC1CCCOc2c1ccc1ccccc21 (configuration not stated) | 95.81
20 | CO[C@H]1CN(CC2CC2)[C@@H]2CCCO[C@H]12.O=C(O)C(F)(F)F | 13.63
21 | O=C(O)C(F)(F)F.O=C1COC2(CCN(C(=O)c3ccco3)CC2)CN1Cc1ccccn1 | -21.74
22 | Cc1nc(CN2CCC3(CC2)CC(c2cccnc2)C(=O)N3C)cs1.O=C(O)C(F)(F)F.O=C(O)C(F)(F)F (configuration not stated) | 40.95
23 | O=C(O)C(F)(F)F.O=C(O)C(F)(F)F.c1cnn(CCCO[C@@H]2CN(C3CCOCC3)[C@@H]3CCCO[C@@H]32)c1 | -22.39

Row | Compound | Percent Effect [%]
24 | COc1cccc(CN2CC(O)CN(C(=O)C3CC3)CC2=O)c1OC (configuration not stated) | 31.08
25 | CCCn1cc(-c2ccnc(NC3CCCc4ccccc43)n2)c(C)n1 (configuration not stated) | 98
26 | Cc1ncc(CNCC(C)O)c2cc(C(=O)c3ccc(Br)cc3)oc12.Cl (configuration not stated) | 10.59
27 | Cc1cccc(N2CCOCC3(C2)CN(c2ccoc2)C(=O)CO3)n1.O=C(O)C(F)(F)F (configuration not stated) | 36.14
28 | CCOCCCNC(=O)c1cn(C(C)(C)C)c2ncccc12 | 48.73
29 | Cc1ccc(CN2Cc3nnn(C)c3C(COCC3CC3)C2)s1.O=C(O)C(F)(F)F (configuration not stated) | -11.83
30 | CCCC(=O)N(CCCN1CCOCC1)c1nc2c(C)ccc(Cl)c2s1.Cl | 99.14
31 | Br.O=C(CN(C1=NCCCC1)c1ccccc1)c1ccc2c(c1)OCCO2 | -15.61
32 | Cc1nc(NCc2cccc(F)c2)cc(C2CCNCC2)n1.Cl | -3.606
33 | Cc1ccc(CNC2CC3(CCN(CCO)CC3)c3ccccc32)s1.O=C(O)C(F)(F)F.O=C(O)C(F)(F)F (configuration not stated) | 0.5733
34 | Cn1nccc1C(=O)N1CCC2(CC1)COC(COc1ccccn1)C2.O=C(O)C(F)(F)F (configuration not stated) | -4.012
35 | CNC(=O)[C@@H]1C[C@H]2CN(Cc3nccs3)C[C@H]2N1C.O=C(O)C(F)(F)F.O=C(O)C(F)(F)F | -19.94
36 | COc1ncc(-c2ccc(O)cc2)c(OC)n1 | -3.595
37 | Clc1ccc(C2(CNC3=NCCN3)CCCCC2)cc1.I | 77.48
38 | Cc1ccc2c(n1)N(CC1CC1)CCN(C(=O)c1ccncc1F)C2.O=C(O)C(F)(F)F.O=C(O)C(F)(F)F | -13.11
39 | Cc1cnn(CC2CN(Cc3nc4ccccc4s3)CCO2)c1 (configuration not stated) | -2.009
40 | CC(C)(C)c1coc([C@@H]2COCCN2Cc2c[nH]c3ccccc23)n1 | 25.07
41 | Cn1cc(C2CC(=O)NC23CCN(C(=O)Cc2ccccn2)CC3)cn1.O=C(O)C(F)(F)F (configuration not stated) | -20.75
42 | CC(=O)NCCNc1nc(-c2ccccn2)nc2c1c(C)nn2C | -12.81
43 | COc1ccccc1C(=O)N1CC(=O)N(CC2CC2)CC(O)C1 (configuration not stated) | 43.16
44 | O=C1C(CS(=O)(=O)Nc2ccccc2)=NC(=O)n2cccc21 | -27.85
45 | CC(C)c1nc(CN2CCc3onc(-c4cccc(F)c4)c3C2)no1 | 35.68
46 | CC(=O)N1C[C@@H]2CC[C@H](C1)N(S(=O)(=O)c1ccc(F)cc1Cl)C2 | 10.85

Row | Compound | Percent Effect [%]
47 | CCc1ncnc2c1CCN(C(=O)c1ccccn1)CC2.O=C(O)C(F)(F)F | -22.3
48 | O=C(O)c1cc(/C=C/c2ccc3ccccc3c2)ncn1 | 55.05
49 | CC(=O)Nc1ccc(CN2C[C@H]3CC[C@@H]2CN(c2ncccn2)C3)cc1 | 8.779
50 | Cc1ccc(N2C[C@@H]3OCCN(CC4CC4)[C@@H]3C2)nn1.O=C(O)C(F)(F)F | 21.44
51 | O=C(O)C(F)(F)F.O=C(O)C(F)(F)F.c1ccc(N2CC[C@H](OCC3CC3)[C@@H]2Cc2cccnc2)nc1 | 14.43
52 | O=C(NCCc1ccccn1)C1(n2cnnn2)CCCCC1 | -1.374
53 | COc1ccc(C2CCCCCN2S(=O)(=O)N(C)C)cc1 (configuration not stated) | 68.3
54 | CC(C)c1cc(NC(=O)CN2CCCC2Cn2cccn2)on1 (configuration not stated) | -10.53
55 | CNC(=O)CN1CCCC12CCN(C(=O)c1ccsc1)CC2.O=C(O)C(F)(F)F | -20.96
56 | COc1cccc(CN2C[C@@H]3COC[C@]3(CN3CCOCC3)C2)c1.O=C(O)C(F)(F)F.O=C(O)C(F)(F)F | -20.77
57 | O=C1NCC2(CCCN(C(=O)Cn3nc4ccccc4n3)CC2)O1 (configuration not stated) | 102.6
58 | Cc1cc2c(cc1CNC(Cc1cccs1)c1nccs1)OCO2.Cl (configuration not stated) | 5.172
59 | Cc1cccc(N2CC[C@@H]3CN(C(=O)c4ccco4)CCO[C@@H]3C2)n1.O=C(O)C(F)(F)F | 6.087
60 | COCCn1ccc(=O)c(OCC(=O)Nc2ccc(Br)cc2)c1C | 17.79
61 | Cc1ccc(CN(CCCn2ccnc2)Cc2cnn(C)c2)s1.O=C(O)CC(O)(CC(=O)O)C(=O)O | -39.87
62 | CN(C)[C@@H]1CN(Cc2ccccc2O)C[C@H]1c1cn(C)c2ccccc12.Cl | 12.04
63 | CN(C)S(=O)(=O)NCc1cccnc1Oc1ccc(F)cc1F | -13.26
64 | Cc1ccc(CN2C[C@@H]3COC[C@H](NS(C)(=O)=O)[C@@H]3C2)s1.O=C(O)C(F)(F)F | -17.68
65 | N#CCCN(Cc1ccco1)C(=O)c1ccc(OCC2CC2)cc1 | 14.1
66 | O=C(CCC(=O)N1CCC(c2noc3cc(F)ccc23)CC1)NC1CC1 | 83.45
67 | CCc1ccc(CN2CCN(c3ncc(Cl)cn3)CC2)nc1 | 68.7
68 | Cc1cccc(CN2C[C@@H]3COC[C@]3(CNC(=O)C3CC3)C2)c1.O=C(O)C(F)(F)F | 2.9
69 | CCN1C[C@@H]2CN(C(=O)c3cccn3C)C[C@@H]2C1=O | 97.42

Row | Compound | Percent Effect [%]
70 | CCOCCCn1c(NC(=O)c2scnc2C)nc2ccccc21 | 84.26
71 | Cn1cc(-c2nc(CN3CCN(CCO)CC3)cs2)cn1 | 7.212
72 | COCC1N(C(=O)N2CCOCC2)[C@H]2CC[C@]1(O)CC2 (some centres not stated) | -3.821
73 | OCC1N(Cc2ccc(F)cc2)[C@H]2CC[C@]1(O)CC2 (some centres not stated) | 36.63
74 | Cc1cnn(CC2CN(Cc3nc4ccccc4c(=O)[nH]3)CCO2)c1 (configuration not stated) | 8.669
75 | O=C(c1cc(-c2ccn(CC3CC3)n2)n2ccccc12)N1CCCO1 | 3.9
76 | CC(C)OCCCN(CC(=O)N1CCNCC1)C(=O)c1cccc(Cl)c1.O=C(O)C(F)(F)F | -0.6086
77 | COc1cccc(CN2CCC3(CCN(C(=O)[C@H]4CCCO4)CC3)C2)c1.O=C(O)C(F)(F)F | -2.359
78 | c1ccc(OCc2nc(CNCCn3cccn3)cs2)cc1 | 46.73
79 | COCCN1CCN(CCS(C)(=O)=O)CC1C (configuration not stated) | -13.47
80 | Cn1cccc1C(=O)N1C[C@H]2CN(Cc3cccs3)C[C@H]2C1.O=C(O)C(F)(F)F | -10.6
81 | CC(C)COC(=O)N1CC(=O)N(Cc2ccc(Cl)cc2)CC(O)C1 (configuration not stated) | 47.42
82 | Cc1nnc([C@@]23CCO[C@@H]2CCN(S(C)(=O)=O)C3)o1 | -10.32
83 | CCN(CC)C(=O)CCCNC(=O)c1csc(NC2CC2)n1 | -1.337
84 | COc1ncccc1CN1C[C@@H]2COC[C@]2(CNS(C)(=O)=O)C1.O=C(O)C(F)(F)F.O=C(O)C(F)(F)F | -54.94
85 | CCN1CCC(c2nc3ccc(NC4CCC4)cn3n2)CC1.O=C(O)C(F)(F)F | 28.46
86 | O=C(NCc1ccccn1)[C@H]1COC[C@H]2CN(C3CCCC3)C[C@H]21.O=C(O)C(F)(F)F.O=C(O)C(F)(F)F | -26.6
87 | Cc1cccc(CN2C(=O)CC[C@@H]3[C@H]2CCN3Cc2ccc(C)s2)n1.O=C(O)C(F)(F)F.O=C(O)C(F)(F)F | 6.515
88 | CC(C)N(Cc1ccccn1)Cc1nc2c(cnn2C)c(=O)[nH]1 | 66.99
89 | O=C(O)C(F)(F)F.O=C1COC2(CCN(C(=O)c3ccco3)CC2)CN1Cc1cccnc1 | -2.228
90 | CCN(CC)S(=O)(=O)N1CCc2nc(C3CCNCC3)ncc2C1.Cl | -7.475
91 | CN(C)CCOCC1CN(Cc2ccccn2)Cc2nnn(C)c21.O=C(O)C(F)(F)F.O=C(O)C(F)(F)F.O=C(O)C(F)(F)F (configuration not stated) | -27.07
92 | COCCN1CCC2(CCN(c3ncccn3)CC2)C1=O.O=C(O)C(F)(F)F | -21.42
